Data taken from PubChem BioAssay (NCI).
The panel holds about 79,000 compounds, 15% with a hit somewhere; the sample as a whole holds those more often. Rule as the data show it: active = growth inhibition above about 70%; inactive = the rest.

Columns and labels:
[1] = NCI Yeast Anticancer Drug Screen. Data for the rad50 strain (AID 155);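 also: 0% = growth of vehicle-only cultures of the same strain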; settings: S. cerevisiae rad50 strain growth inhibition; at 50.0 µM; stronger effect = higher value
How it was run: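 DNA repair mutant yeast, compound exposure, growth read-out; inhibition is taken relative to vehicle.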

[2] = NCI Yeast Anticancer Drug Screen. Data for the sgs1 mgt1 strain (AID 161);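 also: 0% = growth of cultures given vehicle only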; settings: S. cerevisiae sgs1 mgt1 strain, at 50.0 µM, stronger effect = higher value
How it was run: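 Inhibition of yeast growth, normalised to vehicle-treated controls, is reported for a strain bearing genetic alterations in DNA damage repair.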

[3] = NCI Yeast Anticancer Drug Screen. Data for the cln2 rad14 strain (AID 165);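 also: 0% = growth equal to vehicle treated cultures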; settings: S. cerevisiae cln2 rad14 strain, at 50.0 µM, stronger effect = higher value
How it was run: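 cln2 rad14 yeast strain; compound exposure; growth inhibition read vs vehicle controls.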

[4] = NCI Yeast Anticancer Drug Screen. Data for the mlh1 rad18 strain (AID 175); settings: S. cerevisiae mlh1 rad18 strain growth inhibition; at 50.0 µM; stronger effect = higher value
How it was run: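 Yeast w/ defined DNA-repair lesions; compound exposure; growth vs vehicle controls → % inhibition.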

[5] = NCI Yeast Anticancer Drug Screen. Data for the bub3 strain (AID 167); settings: S. cerevisiae bub3 mutant strain, at 50.0 µM, stronger effect = higher value
How it was run: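 In this screen, a yeast mutant lacking normal mitotic checkpoint function is challenged with compound. Relative growth versus vehicle gives the inhibition value.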

Measured: growth inhibition

Cc1ccc(/C=C2\SC(=S)N(c3ccc(F)cc3)C2=O)o1
inactive: [1] 14.7% | [2] 28.4% | [3] 17.4% | [4] 23.9%

COCCCC/C(=N\OCCN)c1ccc(C(F)(F)F)cc1
inactive: [1] 26.5% | [2] 12.6% | [3] -3.9% | [5] -0.35% | [4] 25.3%

CC[N+](C)(CC)CCO
inactive: [1] 13.7% | [2] 4.4% | [3] 10.7% | [5] 2.9% | [4] 5.05%

O=C(OCC(O)C1OC(c2ccccc2)OC(COC(=O)c2ccccc2)C1O)c1ccccc1 (stereo unspecified)
inactive: [1] 5.85% | [2] 13.6% | [3] 16.6% | [5] 1% | [4] 11.9%

CN(C)c1ccc(C(c2ccc(O)cc2)c2ccc(N(C)C)cc2)cc1
inactive: [1] -10.4% | [2] -17.9% | [3] -38.6% | [4] -6.5%

NCC(=O)CCC(=O)O
inactive: [1] 6.3% | [2] 0.5% | [3] -4.95% | [5] -0.85% | [4] -1.4%

c1cc[n+](C2c3ccccc3C([n+]3ccccc3)c3ccccc32)cc1 (stereo unspecified)
inactive: [1] 25.2% | [2] 16.9% | [3] -23.9% | [5] 28% | [4] 41.5%

CC(C)C1CCCCC1O (stereo unspecified)
inactive: [1] -9.15% | [2] -11.5% | [3] -35.5% | [5] -1.4% | [4] 6.8%

Cc1cc2nc(CC(=O)c3ccccc3)c(=O)[nH]c2cc1C
inactive: [1] 15.7% | [2] 13.3% | [3] 9.4% | [4] 31.3%

C#CCSc1nnnn1-c1ccc(Br)c(C)c1
inactive: [1] 14.8% | [2] 34.5% | [3] 22.3% | [5] 32.6% | [4] 7.1%

Cc1cc(C)c(CC(=O)O)c(C)c1
inactive: [1] 30.5% | [2] 16.9% | [3] 12.3% | [5] 4.3% | [4] 10.4%

CCS(=O)(=O)CCCl
inactive: [1] 12.2% | [2] 2.3% | [5] 0.95% | [4] 5.85%

COc1cc2nn(-c3ccccc3N)nc2cc1OC
inactive: [1] 19.4% | [2] 48.2% | [5] 52.2% | [4] 29.9%

COc1cc2c(cc1OC)[C@H](C(=O)O)[C@@H](c1ccc(OC(C)C)c(OC)c1)N(C)C2=O
inactive: [1] 6.05% | [2] 7.2% | [3] -15.2% | [5] 15.4% | [4] -9.05%

C/C(=N\NC(=O)c1ccccc1N)c1ccccc1O
inactive: [1] 6.15% | [2] 26.6% | [3] 4.5% | [4] 21.7%

Cc1nc2c(ccc3ccccc32)s1
inactive: [1] 10.4% | [2] 22.7% | [3] 6.45% | [5] 3.5% | [4] 15.4%

C/C(=N/NC(N)=O)c1ccco1
inactive: [1] 1.1% | [2] -3.55% | [3] -2% | [5] 1.95% | [4] -3.55%

C#CC(C)(O)c1ccc(Cl)cc1 (stereo unspecified)
inactive: [1] 14.4% | [2] 8.7% | [3] -7.35% | [5] -26.4% | [4] 2.65%

CN(C)CCC(=O)c1ccc(O)cc1
inactive: [1] 4.6% | [2] 3.25% | [5] -14.8%

COS(=O)(=O)c1ccc(Br)cc1
inactive: [1] -6% | [3] -60.8% | [5] 0.6% | [4] -26.2%

COC(=O)c1ccc(NC(=O)CCl)cc1
inactive: [1] 44.8% | [3] 49% | [5] 32.7% | [4] 45.5%

CCOC(=O)C(O)C(O)C(=O)OCC (stereo unspecified)
inactive: [1] 21.4% | [2] -29.3% | [3] -16.7% | [5] -2.85% | [4] 7.85%

O=[N+]([O-])c1ccc(Cl)c(S(=O)(=O)O)c1
inactive: [1] 36.4% | [2] 21.2% | [3] -18.9% | [5] 10.8% | [4] 35.5%

COc1cc(/C=N\Nc2ccccc2)ccc1OC(=O)c1ccccc1
inactive: [1] 25.1% | [2] 41.4% | [3] 23.9% | [4] 17.6%

c1ccc2c(c1)Sc1ccccc1S2
inactive: [1] -6.95% | [2] 22.1% | [3] -19.6% | [5] -3.6% | [4] -18.6%

CC(=O)Nc1c(C)cc(C)cc1C
inactive: [1] 0.3% | [2] -6.4% | [5] 9.45% | [4] 0.1%

CC1=CC(C)(C)NC(=S)N1c1ccc(S(=O)(=O)O)c2cccc(S(=O)(=O)O)c12
inactive: [1] -4.8% | [2] -13.1% | [3] -30.9% | [5] 4.3% | [4] -33.1%

S=c1sc2ccccc2n1CN1CCCCC1
inactive: [1] 7.7% | [2] 45% | [3] 10.6% | [5] 25.3% | [4] 15.8%

COc1ccc(C)cc1OC
inactive: [1] 26.3% | [2] 1.3% | [3] 0.6% | [5] -8.2% | [4] -5.65%

COc1nc(N)nc2c1ncn2C1OC(CO)CC1O (stereo unspecified)
inactive: [1] 13.4% | [2] -3.5% | [5] 0.55% | [4] 25.8%

O=C1OC[C@H]2[C@H](c3ccc(O)c(O)c3)c3cc(O)c(O)cc3C[C@H]12
inactive: [1] 24.9% | [2] 23.9% | [3] 15.8% | [5] 23.7% | [4] 10.9%

CC(=Nc1ccccc1)C1=C(O)C(Cc2cccc(F)c2)NC1=O (stereo unspecified)
inactive: [1] 5.3% | [2] 13.6% | [3] 2.3% | [5] -2.5% | [4] -22%

CCOC(=O)c1cc2cccc(OC)c2oc1=O
inactive: [1] 6.15% | [2] -5.65% | [3] -4.75% | [5] 12.8% | [4] -0.2%

c1c(-c2cc(C3CC3)[nH]n2)n[nH]c1C1CC1
inactive: [1] -62% | [2] -17.6% | [3] -16.4% | [5] 1.8% | [4] 2.35%

CC(=O)CC(=O)N(C)C
inactive: [1] 0.3% | [2] 6.9% | [3] -13.9% | [5] -2.5%
